# Laboratory results taken from PubChem BioAssay (Tox21).
# Values joined by “and” are separate entries in the source; they are usually repeats but may differ in a detail not shown here. Equal values may be shown once. Records with an inconclusive call do not appear. Entries that show only a call come without a potency. The source holds several records for some structures; these can differ, active in one and inactive in another. Active and inactive are the calls of the source. Unless noted, calls follow the shape of the full dose curve.
# What was measured:
# [1] = Nuclear factor erythroid 2-related factor 2/antioxidant responsive element (Nrf2/ARE) small molecule agonists: qHTS cell viability counter screen in human keratinocytes (AID 1919968; active = well fitted curve in the direction sought with a large enough effect in the repeat runs; an effect the other way counts as inactive or inconclusive; also: nearly all actives have a fitted effect of over 55% in size; also: potency is read from the fitted curve at half-maximal effect)
# Procedure, shortened: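 CellTiter-Fluor fluorescence, read 1 h after reagent, gave viability in the same wells as the ARE-luciferase assay. KeratinoSens cells (1,500/well) had 23 h compound exposure at 37 C/5% CO2 following 5 h plating.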
# [2] = Nuclear factor erythroid 2-related factor 2/antioxidant responsive element (Nrf2/ARE) small molecule agonists: luciferase reporter gene qHTS assay in human keratinocytes (AID 1919969); also: nearly all actives have a fitted effect of over 35% in size; also: potency is read from the fitted curve at half-maximal effect
# [3] = biological target: Gonadotropin-releasing hormone receptor (Homo sapiens) (UniProt P30968); assay: Human gonadotropin-releasing hormone receptor (GnRHR) small molecule agonists, calcium flux assay in GnRHR-HEK293 cells (AID 1920063); also: nearly all actives have a fitted effect of over 35% in size; also: potency is read from the fitted curve at half-maximal effect
# Procedure, shortened: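 Agonist mode: compounds at 15 concentrations, in triplicate, went onto calcium dye-loaded GnRHR-HEK293 cells. Intracellular calcium was then followed as 480/540 nm fluorescence at 1 s intervals over 3 min.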
# [4] = biological target: KiSS-1 receptor (Homo sapiens) (UniProt Q969F8); assay: Human kisspeptin (KISS1R) small molecule agonists, calcium flux assay in KISS1R-HEK293 cells (AID 1920064; active = well fitted curve in the direction sought with a large enough effect in the repeat runs; an effect the other way counts as inactive or inconclusive; also: potency is read from the fitted curve at half-maximal effect)
# Procedure, shortened: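 Agonist mode: intracellular calcium rise tracked at 1 s intervals over 3 min (480/540 nm) immediately after compound addition to dye-loaded KISS1R-HEK293 stable cells. Each compound tested at 15 concentrations in triplicate.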
# [5] = G protein-coupled receptor (GPCR) small molecule agonists, calcium flux assay: HEK293 wild type cell line counter screen (AID 1920065); also: potency is read from the fitted curve at half-maximal effect
# Procedure, shortened: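 Calcium flux counter screen: compound added in agonist mode at 15 concentrations in triplicate to dye-loaded parental HEK293 cells. Fluorescence (480/540) read kinetically for 3 min; ATP served as positive control.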
# [6] = p53 small molecule agonists, cell-based qHTS assay with human liver microsomes (AID 1963577); also: potency is read from the fitted curve at half-maximal effect;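 as to activation: p53 response element beta-lactamase reporter cells with liver microsomes plus NADPH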
# Procedure, shortened: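 With metabolic activation: human liver microsomes (0.5 mg/mL final) plus NADPH (0.5 mg/mL final) added alongside compounds to p53RE-bla cells; 16 h 37 C exposure; beta-lactamase read by LiveBLAzer fluorescence.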
# [7] = p53 small molecule agonists, cell-based qHTS assay with human liver microsomes: qHTS cell viability counter screen (AID 1963579); also: nearly all actives have a fitted effect of over 45% in size; also: potency is read from the fitted curve at half-maximal effect
# Procedure, shortened: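 Metabolic activation used human liver microsomes and NADPH, both 0.5 mg/mL final, over 16 hours at 37 C on p53RE-bla cells (4,000/well). Cytotoxicity measured by CellTiter-Glo luminescence, 30 min at room temperature.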
# [8] = p53 small molecule agonists, cell-based qHTS assay with rat liver microsomes: qHTS cell viability counter screen (AID 1963580); also: nearly all actives have a fitted effect of over 45% in size
# Procedure, shortened: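 Luminescent ATP readout (CellTiter-Glo, 30 min at room temperature) reports viability of p53RE-bla HCT-116 cells after 16 h at 37 C with test compounds under metabolic activation by rat liver microsomes and NADPH at 0.5 mg/mL final each.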
# [9] = p53 small molecule agonists, cell-based qHTS assay: qHTS cell viability counter screen (AID 1963581); also: nearly all actives have a fitted effect of over 45% in size; also: potency is read from the fitted curve at half-maximal effect
# Procedure, shortened: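 Counter screen read by CellTiter-Glo luminescence (ATP content, 30 min at room temperature), run in the same wells as the beta-lactamase reporter read. HCT-116 p53RE-bla cells saw compounds for 16 h at 37 C.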
# [10] = biological target: 5-hydroxytryptamine receptor 2A (Homo sapiens) (UniProt P28223); assay: 5-hydroxytryptamine receptor 2A (HTR2A) small molecule antagonists, cell-based qHTS assay (AID 1963586); also: nearly all actives have a fitted effect of over 45% in size; also: potency is read from the fitted curve at half-maximal effect
# Procedure, shortened: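 CHO cells stably expressing human HTR2A were plated for 18 h at 37 C, then loaded with calcium dye for 1 h. Compounds were preincubated 5 min at room temperature before DOI (4 nM solution) was added. Kinetic fluorescence was read for 3 min.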
# [11] = biological target: 5-hydroxytryptamine receptor 2A (Homo sapiens) (UniProt P28223); assay: 5-hydroxytryptamine receptor 2A (HTR2A) small molecule agonists, cell-based qHTS assay (AID 1963587); also: nearly all actives have a fitted effect of over 30% in size; also: potency is read from the fitted curve at half-maximal effect
# Procedure, shortened: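 HTR2A-CHO cells, plated 18 h at 37 C/5% CO2, dye-loaded 1 h at 37 C; compounds in DMSO added by pin tool (agonist mode). Intracellular calcium flux read as kinetic fluorescence on FDSS over 2 min at 1 s intervals.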
# [12] = biological target: Muscarinic acetylcholine receptor M1 (Homo sapiens) (UniProt P11229); assay: Cholinergic receptor muscarinic 1 (CHRM1) small molecule antagonists, cell-based qHTS assay (AID 1963588); also: nearly all actives have a fitted effect of over 40% in size; also: potency is read from the fitted curve at half-maximal effect
# Procedure, shortened: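 Compounds were tested at 15 concentrations in three independent runs. Dye-loaded CHRM1-CHO cells were exposed 5 min at room temperature before stimulation by acetylcholine added at 50nM. Intracellular calcium was read kinetically on FDSS for 3 min.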
# [13] = biological target: Muscarinic acetylcholine receptor M1 (Homo sapiens) (UniProt P11229); assay: Cholinergic receptor muscarinic 1 (CHRM1) small molecule agonists, cell-based qHTS assay (AID 1963589); also: nearly all actives have a fitted effect of over 35% in size; also: potency is read from the fitted curve at half-maximal effect
# Procedure, shortened: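 Agonist-mode calcium-flux screen: compounds at 15 concentrations, three independent runs, were pin-transferred onto dye-loaded human CHRM1-CHO cells. Fluorescence was then recorded kinetically every second over minutes.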
# [14] = cAMP Responsive Elements (CRE) small molecule agonists, cell-based qHTS assay (AID 1963590)
# Procedure, shortened: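 Agonist mode: compound added to CRE-bla HEK 293T cells (2,000/well, 18 h after plating) for 3 h at 37 C/5% CO2. Reporter activity detected via FRET beta-lactamase substrate, 2 h room-temperature loading.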
# [15] = cAMP Responsive Elements (CRE) small molecule antagonists, cell-based qHTS assay (AID 1963591; active = well fitted inhibition curve with a large enough effect in the signal ratio in the repeat runs, not every such curve was filed as active; the % refers to the signal ratio; also: potency is read from the fitted curve at half-maximal effect)
# Procedure, shortened: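 Antagonist mode: compounds are added alongside the adenylyl cyclase activator NKH477 (0.25 uM final) to CRE-bla HEK293T cells for 3 h. LiveBLAzer FRET substrate, 2 h at room temperature, reports bla expression.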
# [16] = biological target: Beta-2 adrenergic receptor (Homo sapiens) (UniProt P07550); assay: Adrenergic beta2 receptor (ADRB2) small molecule antagonists, cell-based qHTS assay (AID 1963592); also: nearly all actives have a fitted effect of over 50% in size; also: potency is read from the fitted curve at half-maximal effect
# Procedure, shortened: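 Assay format: CHO-ADRB2 cells, 18-20hr seeding at 37C/5% CO2, then compound plus 1nM isoproterenol agonist mix for 0.5hr RT. Homogeneous time-resolved fluorescence cAMP detection after 1hr, expressed as 665/615 nm ratio.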
# [17] = biological target: D(2) dopamine receptor (Homo sapiens) (UniProt P14416); assay: Dopamine D2 receptor (DRD2) small molecule agonists, cell-based qHTS assay (AID 1963594); also: nearly all actives have a fitted effect of over 35% in size; also: potency is read from the fitted curve at half-maximal effect
# Procedure, shortened: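 HEK293 cells stably expressing DRD2 were cultured 24 h at 37 C, then given Ro20-1724 (0.1 mM final) and compounds for 10 min at room temperature. NKH477 (200nM) was then added for 30 min. cAMP was read by HTRF.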
# [18] = biological target: D(2) dopamine receptor (Homo sapiens) (UniProt P14416); assay: Dopamine D2 receptor (DRD2) small molecule antagonists, cell-based qHTS assay (AID 1963595; active = well fitted inhibition curve with a large enough effect in the signal ratio in the repeat runs, with a control signal flat; the % refers to the signal ratio; also: potency is read from the fitted curve at half-maximal effect)
# Procedure, shortened: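 In this cell-based antagonist screen, compounds act for 10 min at room temperature before a 30 min challenge with 12 nM quinpirole and 200 nM NKH477. cAMP is quantified by HTRF competition in DRD2-HEK293 cells containing 0.1 mM Ro20-1724.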
# [19] = p53 small molecule agonists, cell-based qHTS assay (AID 1963582; active = well fitted activation curve with a large enough effect in the signal ratio in the repeat runs, not every such curve was filed as active; the % refers to the signal ratio)
# Procedure, shortened: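 Read-out is beta-lactamase FRET fluorescence after 2 h at room temperature with LiveBLAzer B/G substrate. p53 response element-bla cells were treated 16 h at 37 C with compounds in DMSO, added 5 h after seeding.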
# [20] = biological target: Beta-2 adrenergic receptor (Homo sapiens) (UniProt P07550); assay: Adrenergic beta2 receptor (ADRB2) small molecule agonists, cell-based qHTS assay (AID 1963593);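 also: CHO cells stably overexpressing human ADRB2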
# Procedure, shortened: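 CHO cells stably over-expressing ADRB2 were plated overnight at 37C, then dosed with compounds plus a stimulation mix containing 100uM IBMX and 25uM Ro-20-1724 for 0.5hr at room temperature. cAMP was measured by HTRF competition, 1hr.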
# Sequence of 5-hydroxytryptamine receptor 2A (Homo sapiens) (P28223 whole entry, looked up): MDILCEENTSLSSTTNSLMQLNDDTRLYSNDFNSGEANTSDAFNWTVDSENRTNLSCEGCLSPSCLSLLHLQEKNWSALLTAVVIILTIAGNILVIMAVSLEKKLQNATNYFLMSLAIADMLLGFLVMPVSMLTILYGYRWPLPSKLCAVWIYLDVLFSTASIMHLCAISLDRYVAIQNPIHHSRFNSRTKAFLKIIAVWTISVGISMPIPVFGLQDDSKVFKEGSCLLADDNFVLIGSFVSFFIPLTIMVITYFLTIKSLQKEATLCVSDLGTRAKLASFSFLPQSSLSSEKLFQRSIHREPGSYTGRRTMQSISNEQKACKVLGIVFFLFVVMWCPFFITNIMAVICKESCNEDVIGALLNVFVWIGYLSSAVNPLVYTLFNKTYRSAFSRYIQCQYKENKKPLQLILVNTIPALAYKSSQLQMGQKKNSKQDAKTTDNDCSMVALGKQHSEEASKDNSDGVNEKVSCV
# Sequence of D(2) dopamine receptor (Homo sapiens) (P14416 whole entry, looked up): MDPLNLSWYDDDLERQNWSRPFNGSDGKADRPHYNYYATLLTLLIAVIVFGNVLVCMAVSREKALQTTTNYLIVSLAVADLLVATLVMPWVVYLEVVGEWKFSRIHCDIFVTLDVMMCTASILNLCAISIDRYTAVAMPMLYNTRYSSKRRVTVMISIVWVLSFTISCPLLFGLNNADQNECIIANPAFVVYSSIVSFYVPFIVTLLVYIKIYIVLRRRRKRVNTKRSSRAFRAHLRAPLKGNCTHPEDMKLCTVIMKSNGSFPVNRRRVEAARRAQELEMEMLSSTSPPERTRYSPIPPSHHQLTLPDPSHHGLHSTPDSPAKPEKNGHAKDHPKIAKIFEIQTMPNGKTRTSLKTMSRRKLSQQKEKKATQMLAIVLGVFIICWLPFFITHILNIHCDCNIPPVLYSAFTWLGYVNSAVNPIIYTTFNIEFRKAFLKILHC
# Sequence of Gonadotropin-releasing hormone receptor (Homo sapiens) (P30968 whole entry, looked up): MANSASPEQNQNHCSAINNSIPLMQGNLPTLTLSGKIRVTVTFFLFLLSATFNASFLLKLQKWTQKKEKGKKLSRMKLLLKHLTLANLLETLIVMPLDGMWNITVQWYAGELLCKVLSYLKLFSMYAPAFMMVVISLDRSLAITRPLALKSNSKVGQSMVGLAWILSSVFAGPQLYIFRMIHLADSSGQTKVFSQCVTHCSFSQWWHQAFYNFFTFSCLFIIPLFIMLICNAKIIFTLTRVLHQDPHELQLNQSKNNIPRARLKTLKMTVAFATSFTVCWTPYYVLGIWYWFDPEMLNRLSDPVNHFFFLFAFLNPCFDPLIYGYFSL
# Sequence of Muscarinic acetylcholine receptor M1 (Homo sapiens) (P11229 whole entry, looked up): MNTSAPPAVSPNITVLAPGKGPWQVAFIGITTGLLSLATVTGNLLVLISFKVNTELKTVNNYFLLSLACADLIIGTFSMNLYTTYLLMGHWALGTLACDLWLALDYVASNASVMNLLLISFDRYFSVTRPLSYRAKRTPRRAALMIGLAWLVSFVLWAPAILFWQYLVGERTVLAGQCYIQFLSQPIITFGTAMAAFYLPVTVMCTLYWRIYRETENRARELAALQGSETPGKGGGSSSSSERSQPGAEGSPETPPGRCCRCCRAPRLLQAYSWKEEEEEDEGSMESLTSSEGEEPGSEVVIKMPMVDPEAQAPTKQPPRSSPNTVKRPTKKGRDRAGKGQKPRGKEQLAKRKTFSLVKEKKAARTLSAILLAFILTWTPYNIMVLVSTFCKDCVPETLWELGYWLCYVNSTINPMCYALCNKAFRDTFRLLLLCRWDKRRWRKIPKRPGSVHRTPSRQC
# Sequence of KiSS-1 receptor (Homo sapiens) (Q969F8 whole entry, looked up): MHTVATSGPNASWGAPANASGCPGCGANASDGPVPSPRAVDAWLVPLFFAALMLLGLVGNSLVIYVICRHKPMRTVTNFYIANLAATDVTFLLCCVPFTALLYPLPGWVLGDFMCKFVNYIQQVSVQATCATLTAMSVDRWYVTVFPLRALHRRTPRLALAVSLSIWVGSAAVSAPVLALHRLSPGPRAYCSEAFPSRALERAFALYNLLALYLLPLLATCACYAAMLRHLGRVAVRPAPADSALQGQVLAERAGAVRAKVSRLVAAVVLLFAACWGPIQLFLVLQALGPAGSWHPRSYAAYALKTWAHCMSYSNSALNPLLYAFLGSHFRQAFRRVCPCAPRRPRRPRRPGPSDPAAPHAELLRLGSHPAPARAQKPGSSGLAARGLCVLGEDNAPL
# Sequence of Beta-2 adrenergic receptor (Homo sapiens) (P07550 whole entry, looked up): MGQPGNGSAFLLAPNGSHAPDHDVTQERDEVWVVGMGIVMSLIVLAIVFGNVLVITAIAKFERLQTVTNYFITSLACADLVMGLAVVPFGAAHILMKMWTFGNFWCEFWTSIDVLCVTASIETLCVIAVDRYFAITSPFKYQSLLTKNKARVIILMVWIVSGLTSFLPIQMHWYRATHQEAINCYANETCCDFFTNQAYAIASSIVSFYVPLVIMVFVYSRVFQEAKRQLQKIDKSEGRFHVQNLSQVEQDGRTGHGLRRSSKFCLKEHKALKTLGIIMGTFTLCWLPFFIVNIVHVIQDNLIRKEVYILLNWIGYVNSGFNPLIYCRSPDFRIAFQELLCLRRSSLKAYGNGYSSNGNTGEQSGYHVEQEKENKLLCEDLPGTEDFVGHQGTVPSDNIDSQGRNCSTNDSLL
SMILES,Potency [1],Potency [2],Potency [3],Potency [4],Potency [5],Potency [6],Potency [7],Potency [8],Potency [9],Potency [10],Potency [11],Potency [12],Potency [13],Potency [14],Potency [15],Potency [16],Potency [17],Potency [18],Potency [19],Potency [20]
CC(C)OC(=O)Nc1ccccc1,inactive,inactive,inactive,inactive,inactive,inactive,inactive,inactive,inactive,inactive,inactive,inactive,inactive,inactive,inactive,inactive,inactive,inactive,,
ClC1(Cl)C2(Cl)C3(Cl)C4(Cl)C(Cl)(Cl)C5(Cl)C3(Cl)C1(Cl)C5(Cl)C24Cl (stereo not drawn),inactive,inactive,inactive,inactive,inactive,inactive,inactive,inactive,inactive,inactive,inactive,inactive,inactive,inactive,inactive,inactive,inactive,,,
CCC[CH2][Sn]([Cl])([CH2]CCC)[CH2]CCC,244 nM (active) and 486 nM (active),244 nM (active) and 486 nM (active),7.78 µM (active) and 38.9 µM (active),43.6 µM (active),34.7 µM (active),inactive,6.48 µM (active) and 5.76 µM (active),,1.29 µM (active) and inactive,18.8 µM (active),11 µM (active) and 34.7 µM (active),16.8 µM (active),21.9 µM (active) and 38.9 µM (active),,,1.09 µM (active) and 1.37 µM (active),,15.4 µM (active) and 19.3 µM (active),,
CCOP(=S)(OCC)O/N=C(\C#N)c1ccccc1,inactive,inactive,inactive,inactive,inactive,2.57 µM (active),inactive,inactive,,inactive,,inactive,inactive,inactive,inactive,inactive,inactive,inactive,inactive,inactive
COc1cc(-c2ccc(N)c(OC)c2)ccc1N,inactive,inactive,inactive,inactive,inactive,inactive,inactive,inactive,inactive,,inactive,inactive,inactive,inactive,inactive,,inactive,inactive,inactive,
Cc1ccc(N=CN(C)C=Nc2ccc(C)cc2C)c(C)c1,61.4 µM (active) and inactive,inactive,inactive,inactive,inactive,inactive,inactive,,inactive,,,,,inactive,,inactive,inactive,inactive,inactive,inactive
Clc1ccc(C(Cl)(Cl)Cl)cn1,inactive,inactive,inactive,inactive,inactive,inactive,inactive,inactive,inactive,inactive,inactive,inactive,inactive,inactive,inactive,inactive,inactive,inactive,,inactive
CN1C[C@H](C(=O)N[C@]2(C)O[C@@]3(O)[C@@H]4CCCN4C(=O)[C@H](Cc4ccccc4)N3C2=O)C=C2c3cccc4[nH]cc(c34)C[C@H]21,inactive,inactive,inactive,inactive,inactive,inactive,inactive,inactive,1.45 µM (active) and inactive,,,,,inactive,48.8 µM (active),,1.23 µM (active),,inactive,inactive
CC(C)(C)C(O)(CCc1ccc(Cl)cc1)Cn1cncn1 (stereo not drawn),inactive,inactive,inactive,inactive,inactive,inactive,inactive,inactive,inactive,,inactive,,inactive,inactive,,inactive,inactive,inactive,,inactive
CC1CCC(=O)O1 (stereo not drawn),inactive,inactive,inactive,inactive,inactive,inactive,inactive,inactive,inactive,inactive,inactive,,inactive,inactive,inactive,inactive,inactive,inactive,,
CC12CC1(C)C(=O)N(c1cc(Cl)cc(Cl)c1)C2=O (stereo not drawn),inactive,inactive,inactive,inactive,inactive,inactive,inactive,inactive,inactive,inactive,inactive,,inactive,,inactive,,inactive,inactive,,inactive
COC[C@H](C)N(C(=O)CCl)c1c(C)csc1C,inactive,inactive,inactive,inactive,inactive,inactive,inactive,inactive,inactive,,,inactive,,inactive,inactive,inactive,inactive,inactive,inactive,inactive
CCOP(=S)(OCC)Oc1nc(Cl)c(Cl)cc1Cl,inactive,27.4 µM (active) and 61.1 µM (active),inactive,inactive,inactive,inactive,inactive,inactive,inactive,,inactive,inactive,inactive,,,inactive,inactive,inactive,inactive,inactive
COP(=O)(OC)C(O)C(Cl)(Cl)Cl (stereo not drawn),inactive,43.7 µM (active) and 61.1 µM (active) and inactive,inactive,inactive,inactive,1.46 µM (active),inactive,inactive,inactive,inactive and 8.39 µM (active),,inactive,inactive,inactive,inactive,inactive,inactive,inactive,inactive,
CCCCCCCCCCCCCC[P+](CCCCCC)(CCCCCC)CCCCCC,7.73 µM (active) and 19.5 µM (active) and inactive,inactive,inactive,inactive,inactive,inactive,14.5 µM (active) and 20.6 µM (active) and inactive,,7.29 µM (active) and 18.4 µM (active),inactive,inactive,inactive,inactive,,,inactive,inactive,12.2 µM (active) and 21.9 µM (active) and inactive,,inactive
